Laboratory results reported in PubChem BioAssay.
For some assays here: Results with a measured potency or affinity are listed apart. Activity calls are given as the source filed them.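 Rule for the calls, unless noted: active = signal rise over 3 SD above mean of control wells given weak agonist, in both repeats and first screen; inactive = the rest.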

Tests used:
[1] = tested on: TRPC4 beta (transient receptor potential cation channel C4), mouse; experiment: activators of mouse TRPC4 channel, confirmation, cell-based, Fluo4 calcium, HEK293 TRPC4beta/mu-opioid, duplicates, 10 µM (AID 2426;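 active = fluorescence ratio normalized to control raised more than 50% in primary screen plus both repeat runs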); conditions: Fluo4 calcium fluorescence, at 10 µM; active compounds read high
[2] = tested on: transient receptor potential cation channel C4 beta (TRPC4), mouse; experiment: activators of mouse TRPC4 channel, confirmation, cell-based, second round, Fluo4, HEK293 TRPC4beta/mu-opioid, 1 µM (AID 2461;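 active = primary screen active and over 50% activation in each of two duplicate runs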); conditions: Fluo4 calcium fluorescence, at 1 µM; active compounds read high
[3] = tested on: TRPC4 (transient receptor potential cation channel C4 beta), mouse; experiment: positive allosteric modulators of mouse TRPC4, confirmation, cell-based, second round, Fluo-4, HEK293 TRPC4beta/mu-opioid, 1 µM (AID 2554;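 active = primary screen hit whose fluorescence ratio, in both repeats, exceeds the weak agonist control mean by 3 SD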); conditions: DAMGO EC20, Fluo-4 calcium flux, at 1 µM; active compounds read high
[4] = tested on: TRPC4 beta (transient receptor potential cation channel C4), mouse; experiment: positive allosteric modulators of mouse TRPC4, confirmation, cell-based, Fluo-4, HEK293 TRPC4beta/mu-opioid (AID 2555;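 active = primary screen hit whose calcium fluorescence ratio, in both repeats, exceeds the weak agonist control mean by 3 SD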); conditions: DAMGO EC20, Fluo-4 calcium flux, at 10 µM; active compounds read high
[5] = molecular target: Short transient receptor potential channel 4 (Mus musculus) (UniProt Q9QUQ5); experiment: inhibitors of mouse TRPC4 channel, confirmation, cell-based, Fluo4, HEK293 TRPC4beta/mu-opioid (AID 2636;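 active = calcium signal cut by more than 3 SD below the full-agonist control yet still positive, in both repeats and the earlier primary screen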); conditions: DAMGO, Fluo4 calcium flux, at 10 µM; active compounds read high
Sequence of Short transient receptor potential channel 4 (Mus musculus) (Q9QUQ5 whole entry, looked up): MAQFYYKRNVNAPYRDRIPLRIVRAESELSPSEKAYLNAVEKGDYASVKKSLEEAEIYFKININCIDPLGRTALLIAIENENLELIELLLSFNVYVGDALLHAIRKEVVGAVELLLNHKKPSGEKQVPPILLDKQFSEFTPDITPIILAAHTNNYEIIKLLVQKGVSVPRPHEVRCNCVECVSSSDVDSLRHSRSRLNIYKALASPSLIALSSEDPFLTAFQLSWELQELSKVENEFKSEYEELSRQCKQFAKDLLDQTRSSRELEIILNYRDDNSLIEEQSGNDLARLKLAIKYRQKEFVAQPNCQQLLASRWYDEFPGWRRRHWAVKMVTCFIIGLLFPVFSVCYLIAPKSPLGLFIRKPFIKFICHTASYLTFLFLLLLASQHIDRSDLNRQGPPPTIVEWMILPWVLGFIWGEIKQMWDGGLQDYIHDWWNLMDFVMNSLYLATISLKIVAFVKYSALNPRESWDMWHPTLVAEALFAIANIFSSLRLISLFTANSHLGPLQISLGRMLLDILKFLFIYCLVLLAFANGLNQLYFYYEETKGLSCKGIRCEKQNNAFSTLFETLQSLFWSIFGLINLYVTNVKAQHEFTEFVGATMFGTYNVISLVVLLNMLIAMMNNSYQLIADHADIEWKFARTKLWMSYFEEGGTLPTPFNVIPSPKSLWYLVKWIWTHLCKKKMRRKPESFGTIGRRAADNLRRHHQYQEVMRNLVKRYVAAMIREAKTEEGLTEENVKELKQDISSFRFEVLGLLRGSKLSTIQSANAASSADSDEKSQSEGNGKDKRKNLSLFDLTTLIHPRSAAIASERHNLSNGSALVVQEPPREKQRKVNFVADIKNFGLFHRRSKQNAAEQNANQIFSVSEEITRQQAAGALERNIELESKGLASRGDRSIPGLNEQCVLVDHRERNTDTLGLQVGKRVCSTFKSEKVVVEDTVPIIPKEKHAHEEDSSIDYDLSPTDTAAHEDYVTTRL

[6] = molecular target: Short transient receptor potential channel 4 (Mus musculus) (UniProt Q9QUQ5); experiment: inhibitors of mouse TRPC4 channel, confirmation, cell-based, second round, Fluo4, HEK293 TRPC4beta/mu-opioid, 1 µM (AID 2637;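 active = calcium signal ratio cut to more than 3 SD under the fully stimulated control mean yet still positive, in both repeats and the primary screen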); conditions: Fluo4 calcium flux, DAMGO, at 1 µM; active compounds read high
[7] = molecular target: Short transient receptor potential channel 4 (Mus musculus) (UniProt Q9QUQ5); experiment: mouse TRPC4 channel activators, dose response, cell-based, HEK293 TRPC4/mu-opioid, Fluo-4 calcium (AID 434937;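 active = primary screen activator hit with a dose response curve and TRPC4 channel activation at any tested dose; inactive = no activation, no dose response, or not a primary hit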)
[8] = molecular target: Short transient receptor potential channel 4 (Mus musculus) (UniProt Q9QUQ5); experiment: TRPC4 positive allosteric modulators, dose response, cell-based, HEK293 TRPC4/mu-opioid, Fluo-4 calcium, EC20 DAMGO (AID 434941;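 active = earlier screen potentiator hit that boosts the TRPC4 ion channel at some dose, with a dose response; inactive = no potentiation, no dose response, or not a prior hit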;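 note: calcium entry triggered by an EC20 dose of DAMGO at the co-expressed mu-opioid receptor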)
[9] = molecular target: Short transient receptor potential channel 4 (Mus musculus) (UniProt Q9QUQ5); experiment: mouse TRPC4 channel inhibitors, dose response, cell-based, HEK293 TRPC4/mu-opioid, Fluo-4 calcium (AID 434942;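 active = primary screen inhibitor hit that blocks the TRPC4 channel at some tested dose, yielding a dose curve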)
[10] = molecular target: Short transient receptor potential channel 6 (Mus musculus) (UniProt Q61143); experiment: inhibition of mouse TRPC6 channel, confirmation, selectivity assay for TRPC4 inhibitor project, cell-based, HEK293, membrane potential dye, duplicate (AID 434948;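 active = active in primary screen and both duplicates, each dropping signal beyond three positive-control SD with fluorescence still positive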); conditions: HEK293 TRPC6, membrane potential dye fluorescence, at 10 µM, stimulated with maximal-effect acetylcholine; active compounds read high
Sequence of Short transient receptor potential channel 6 (Mus musculus) (Q61143 whole entry, looked up): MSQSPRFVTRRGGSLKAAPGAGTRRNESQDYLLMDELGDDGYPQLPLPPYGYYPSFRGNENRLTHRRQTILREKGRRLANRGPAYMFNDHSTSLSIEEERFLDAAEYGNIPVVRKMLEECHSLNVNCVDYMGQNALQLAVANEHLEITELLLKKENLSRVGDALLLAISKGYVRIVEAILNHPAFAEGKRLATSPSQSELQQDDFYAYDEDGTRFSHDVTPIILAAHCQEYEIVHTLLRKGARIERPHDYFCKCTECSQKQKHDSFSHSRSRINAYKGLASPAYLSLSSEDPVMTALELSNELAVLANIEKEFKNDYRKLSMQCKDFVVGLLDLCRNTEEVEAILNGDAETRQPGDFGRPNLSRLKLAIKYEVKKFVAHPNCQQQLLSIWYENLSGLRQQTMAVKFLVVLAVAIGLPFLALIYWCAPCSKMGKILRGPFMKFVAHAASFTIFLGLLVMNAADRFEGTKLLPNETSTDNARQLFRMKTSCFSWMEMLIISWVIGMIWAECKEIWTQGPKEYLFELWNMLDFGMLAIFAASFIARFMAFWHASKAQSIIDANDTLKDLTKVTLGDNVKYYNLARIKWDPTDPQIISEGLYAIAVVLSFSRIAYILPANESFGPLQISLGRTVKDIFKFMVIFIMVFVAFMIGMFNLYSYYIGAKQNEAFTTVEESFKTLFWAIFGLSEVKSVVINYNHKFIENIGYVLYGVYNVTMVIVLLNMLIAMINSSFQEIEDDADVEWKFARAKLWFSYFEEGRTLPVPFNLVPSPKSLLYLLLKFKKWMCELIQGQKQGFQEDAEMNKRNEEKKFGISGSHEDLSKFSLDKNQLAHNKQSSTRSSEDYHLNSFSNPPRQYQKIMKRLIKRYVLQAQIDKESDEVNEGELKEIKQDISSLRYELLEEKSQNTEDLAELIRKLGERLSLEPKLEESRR

[11] = molecular target: Short transient receptor potential channel 6 (Mus musculus) (UniProt Q61143); experiment: activation of mouse TRPC6 channel, confirmation, selectivity assay for TRPC4 activator project, cell-based, HEK293, membrane potential dye, duplicate (AID 434950;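 active = membrane potential signal rise above negative control mean plus 3 SD in both duplicates, also active in the earlier TRPC4 screen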;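 for activation: 0% = buffer only wells and 100% = acetylcholine maximal-effect wells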); conditions: HEK293 TRPC6, membrane potential fluorescence, at 10 µM; active compounds read high
[12] = molecular target: Short transient receptor potential channel 6 (Mus musculus) (UniProt Q61143); experiment: TRPC6 potentiation by TRPC4 potentiator hits, confirmation, selectivity assay for TRPC4 potentiator project, HEK293 cells, membrane potential dye, duplicate (AID 434952;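 active = compound raising the membrane signal above positive-control mean plus 3 SD in both repeats, and a primary screen hit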); conditions: HEK293 TRPC6, membrane potential dye fluorescence, at 10 µM, maximal acetylcholine added after compound; active compounds read high
[13] = molecular target: Short transient receptor potential channel 4 (Mus musculus) (UniProt Q9QUQ5); experiment: calcium flux activators in TRPC4/5HT1a cells, counter-screen for TRPC4 activator project, cell-based, second counter screen, HEK293 TRPC4/5HT1a, Fluo-4 (AID 434977;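 active = calcium signal rise above buffer-control mean plus 5 SD in both duplicates, and also a hit in the primary screen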); conditions: Fluo-4 calcium flux, at 10 µM; active compounds read high
[14] = calcium flux inhibitors in TRPC4/5HT1a cells, confirmation, counter-screen for TRPC4 inhibitor project, cell-based, second counter screen, HEK293 TRPC4/5HT1a, Fluo-4 (AID 434978;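 active = primary screen active whose calcium signal fell more than 3 SD beyond the full-serotonin control mean in both duplicate plates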;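 for outcome: serotonin given first at submaximal then at maximal dose after compound preincubation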); conditions: Fluo-4 calcium flux, at 10 µM, serotonin added to trigger calcium flux; active compounds read high
[15] = tested on: TRPC4 (mouse), co-expressed with 5HT1a in HEK293; experiment: calcium flux potentiators in TRPC4/5HT1a cells, confirmation, counter-screen for TRPC4 potentiator project, cell-based, second counter screen, HEK293 TRPC4/5HT1a, Fluo-4 (AID 434979); conditions: Fluo-4 calcium flux, at 10 µM, serotonin added at its EC20 dose; active compounds read high
[16] = calcium flux activation in mu-opioid HEK293 cells, confirmation, counter-screen for TRPC4 activator project, cell-based, HEK293 mu-opioid receptor line (AID 449723;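 active = hit in primary screen, with calcium signal over 5 SD above buffer well mean in both duplicates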;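 note: counter screen cells carry the mu-opioid receptor alone and lack TRPC4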); conditions: Fluo-4 calcium fluorescence, at 10 µM; active compounds read high
[17] = calcium flux enhancement in mu-opioid HEK293 cells, confirmation, counter-screen for TRPC4 allosteric potentiator project, cell-based, HEK293 mu-opioid receptor line (AID 449724;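 active = calcium signal rise more than 3 SD above the low-dose agonist control mean, in both duplicate plates and the primary screen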); conditions: Fluo-4 calcium flux, at 10 µM, compound added before EC20 DAMGO stimulus; active compounds read high

O=C(NCCCN1CCOCC1)C1CCN(S(=O)(=O)c2c(Cl)cccc2Cl)CC1
inactive: outcome [1] | outcome [2] | outcome [3] | outcome [4] | outcome [5] | outcome [6] | outcome [7] | outcome [8] | outcome [9] | outcome [10] | outcome [11] | outcome [12] | outcome [13] | outcome [14] | outcome [15] | outcome [16] | outcome [17]

COc1ccc(CNc2ccc(Cl)cc2)cc1Cn1ccnc1
inactive: outcome [1] | outcome [2] | outcome [3] | outcome [4] | outcome [5] | outcome [6] | outcome [7] | outcome [8] | outcome [9] | outcome [10] | outcome [11] | outcome [12] | outcome [13] | outcome [14] | outcome [15] | outcome [16] | outcome [17]

CSCC[C@H](NC(=O)N1CCn2c1nc1ccccc12)C(=O)NCc1ccc(C)cc1
active: potentiation [4] 30% | potentiation [15] 6.18%
inactive: outcome [1] | outcome [2] | outcome [3] | outcome [5] | outcome [6] | outcome [7] | outcome [8] | outcome [9] | outcome [10] | outcome [11] | outcome [12] | outcome [13] | outcome [14] | outcome [16] | outcome [17]

Cc1sc2nc(SCC(N)=O)n(C)c(=O)c2c1C
inactive: outcome [1] | outcome [2] | outcome [3] | outcome [5] | outcome [6] | outcome [7] | outcome [8] | outcome [9] | outcome [10] | outcome [11] | outcome [12] | outcome [13] | outcome [14] | outcome [16] | outcome [17]
active: potentiation [4] 16% | potentiation [15] 26.5%

O=S(=O)(Nc1ccc(S(=O)(=O)Nc2cccc3ccccc23)cc1)c1ccccc1
inactive: outcome [1] | outcome [2] | outcome [3] | outcome [4] | outcome [5] | outcome [6] | outcome [7] | outcome [8] | outcome [9] | outcome [10] | outcome [11] | outcome [12] | outcome [13] | outcome [14] | outcome [15] | outcome [16] | outcome [17]

Cc1ccc(C2(CCNC(C)c3cccs3)CCOC(C(C)C)C2)cc1 (centres undefined)
active: activation [11] 69%
inactive: outcome [1] | outcome [2] | outcome [3] | outcome [4] | outcome [5] | outcome [6] | outcome [7] | outcome [8] | outcome [9] | outcome [10] | outcome [12] | outcome [13] | outcome [14] | outcome [15] | outcome [16] | outcome [17]

Cc1ccc(Oc2ccccc2NC(=O)CSCC(=O)Nc2cc(C)on2)cc1
active: inhibition [5] 62% | inhibition [14] 35.3%
inactive: outcome [1] | outcome [2] | outcome [3] | outcome [4] | outcome [6] | outcome [7] | outcome [8] | outcome [9] | outcome [10] | outcome [11] | outcome [12] | outcome [13] | outcome [15] | outcome [16] | outcome [17]
